Laboratory results taken from PubChem BioAssay (NCATS).
Records with an inconclusive call do not appear. The source made the active and inactive calls. The call rests on the fitted dose curve; in most records, active means well fitted curve in the direction sought with a large enough effect; inconclusive means small, poorly fitted or top-dose-only effect, or another doubt; inactive means no such curve, though single readings can be large; an effect the other way counts as inactive or inconclusive.

Assays:
[1] = Cell Viability - Mesenchymal (AID 546);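 further: cells exposed to compound for 40 hours before reading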
How it was run: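 Human renal mesenchymal cells (glomerulus-derived), 1000 cells/well, 5 hr 37 °C pre-incubation; compound 40 hr, 37 °C; CellTiter-Glo, 20 min RT; luminescence; AC50 via Hill equation.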

[2] = Cellular Toxicity (caspase-3) HepG2 (AID 654);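 further: cells exposed to compound for 16 hours before reading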
How it was run: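 Concentration-response AC50 values reflect caspase-3/7 induction in HepG2 cells after 16 hours of compound exposure, quantified by luminescence from liberated aminoluciferin and referenced to 100 uM tamoxifen as full stimulation.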

[3] = Cellular Toxicity (caspase-3) Jurkat (AID 655);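 further: cells exposed to compound for 16 h at 37 °C before reading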
How it was run: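 5000 Jurkat cells/well; compound 16 hr, 37 °C; Caspase-Glo 3/7 added, 20 min RT; luminescence read. Norm: DMSO = 0%, tamoxifen 100 uM = 100%. AC50, Hill model.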

[4] = Cellular Toxicity (caspase-3) HUV-EC-C (AID 656)
How it was run: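 qHTS; HUV-EC-C, 1000 cells/well; 5 hr settle, 16 hr cmpd, 37°C; Caspase-Glo 3/7, 20 min RT; luminescence. Norm: DMSO = 0%, tamoxifen 100 uM = 100%. Hill-fit AC50.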

[5] = Cellular Toxicity (caspase-3) SHSY5Y (AID 657)
How it was run: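 qHTS, SH-SY5Y, 1500 cells/well, 5 h pre-incubation 37 °C; compound 16 h 37 °C; Caspase-Glo 3/7 1 h RT; luminescence. Norm.: DMSO = 0, 10 uM staurosporine = 100%. Hill fit → AC50.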

[6] = Cellular Toxicity (caspase-3) BJ (AID 658)
How it was run: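 qHTS, BJ fibroblasts, 1000 cells/well; 5 hr preincubation, 16 hr compound, 37 °C; Caspase-Glo 3/7 reagent, 1 hr RT; luminescence. DMSO = 0%, 10 uM staurosporine = 100%. Hill-equation AC50.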

[7] = Cellular Toxicity (caspase-3) MRC-5 (AID 659)
How it was run: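 MRC-5 fibroblasts, 1500/well; 16 h cpd, 37 °C; Caspase-Glo 3/7, 1 h RT; lumi read. Norm: DMSO = 0%, 10 uM staurosporine = 100%. Hill-fit AC50 from qHTS conc-response.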

[8] = Cellular Toxicity (caspase-3) Mesangial (AID 660);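 further: combined caspase 3 and 7 activity read by Caspase-Glo luminescence; cells exposed to compound for 16 h before the caspase read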
How it was run: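 AC50 values come from Hill-equation fits of caspase 3/7 activation, measured as Caspase-Glo luminescence in human glomerular mesangial cells exposed to compound for 16 h at 37 °C; 100% set by 100 uM tamoxifen.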

[9] = Cellular Toxicity (caspase-3) SK-N-SH (AID 661)
How it was run: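 Apoptosis readout in SK-N-SH neuroblastoma: Caspase-Glo 3/7 luminescence following 16 hr treatment in complete culture medium. Normalization used DMSO and 10 uM staurosporine controls.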

Measured: outcome

NC(=O)c1ccccc1
inactive: all assays above

CC(=O)C(C)=O
inactive: all assays above
